# Unmarked numbers belong to inactive results. Results filed as inconclusive are left out. Entries that show only a call come without a potency. Calls of active or inactive are those of the source. Unless noted, calls come from the whole dose curve.
# Legend:
# [1] = Nuclear factor erythroid 2-related factor 2/antioxidant responsive element (Nrf2/ARE) small molecule agonists: qHTS cell viability counter screen in human keratinocytes (AID 1919968; active = well fitted curve in the direction sought with a large enough effect in the repeat runs; an effect the other way counts as inactive or inconclusive; note: nearly all actives have a fitted effect of over 55% in size)
# Method in brief: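 Measured as CellTiter-Fluor fluorescence, this readout tracks cytotoxicity in the same wells as the ARE-luciferase screen. HaCaT reporter cells (1,500/well) received compounds after a 5 h pre-incubation and were exposed for 23 h.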
# [2] = Nuclear factor erythroid 2-related factor 2/antioxidant responsive element (Nrf2/ARE) small molecule agonists: luciferase reporter gene qHTS assay in human keratinocytes (AID 1919969); note: nearly all actives have a fitted effect of over 35% in size; note: potency is the fitted concentration of half-maximal effect
# [3] = target: Gonadotropin-releasing hormone receptor (Homo sapiens) (UniProt P30968); assay: Human gonadotropin-releasing hormone receptor (GnRHR) small molecule agonists, calcium flux assay in GnRHR-HEK293 cells (AID 1920063); note: nearly all actives have a fitted effect of over 35% in size
# Gonadotropin-releasing hormone receptor (Homo sapiens), sequence (P30968 whole entry, looked up): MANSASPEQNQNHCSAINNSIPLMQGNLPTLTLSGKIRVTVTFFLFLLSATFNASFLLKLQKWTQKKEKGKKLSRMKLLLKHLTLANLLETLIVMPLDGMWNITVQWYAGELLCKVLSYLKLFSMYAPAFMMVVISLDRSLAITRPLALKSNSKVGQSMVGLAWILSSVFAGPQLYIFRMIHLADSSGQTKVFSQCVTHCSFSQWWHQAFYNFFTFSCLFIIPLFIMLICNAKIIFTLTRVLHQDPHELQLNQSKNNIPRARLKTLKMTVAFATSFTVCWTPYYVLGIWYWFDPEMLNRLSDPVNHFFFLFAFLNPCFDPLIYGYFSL
# Method in brief: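 Fluorescence kinetics (480 nm excitation, 540 nm emission; 3 min, 1 s steps) report calcium mobilisation in human GnRHR-HEK293 cells in agonist mode. Dye incubation: 1 h, 37 C.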
# [4] = target: KiSS-1 receptor (Homo sapiens) (UniProt Q969F8); assay: Human kisspeptin (KISS1R) small molecule agonists, calcium flux assay in KISS1R-HEK293 cells (AID 1920064; active = well fitted curve in the direction sought with a large enough effect in the repeat runs; an effect the other way counts as inactive or inconclusive)
# KiSS-1 receptor (Homo sapiens), sequence (Q969F8 whole entry, looked up): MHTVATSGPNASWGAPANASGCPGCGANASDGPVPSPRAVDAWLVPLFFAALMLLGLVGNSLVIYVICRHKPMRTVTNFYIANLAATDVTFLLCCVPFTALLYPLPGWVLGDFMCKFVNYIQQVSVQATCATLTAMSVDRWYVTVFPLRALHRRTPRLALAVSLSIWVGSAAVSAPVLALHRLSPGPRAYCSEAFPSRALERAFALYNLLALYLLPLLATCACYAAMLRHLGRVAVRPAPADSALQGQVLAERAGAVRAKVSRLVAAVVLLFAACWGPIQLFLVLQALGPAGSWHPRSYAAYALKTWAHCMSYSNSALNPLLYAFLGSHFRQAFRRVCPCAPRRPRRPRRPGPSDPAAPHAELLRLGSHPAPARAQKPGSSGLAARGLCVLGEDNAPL
# Method in brief: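 Measures KISS1R agonism through calcium-sensitive dye fluorescence in stably transfected HEK293 cells, read for 3 min after pin-tool compound delivery; 15-point titrations in triplicate.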
# [5] = G protein-coupled receptor (GPCR) small molecule agonists, calcium flux assay: HEK293 wild type cell line counter screen (AID 1920065)
# Method in brief: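 Readout: fluorescence at 480 nm excitation/540 nm emission, sampled at 1 s intervals for 3 min. Cells had been cultured 18 h, then dye-loaded 1 h at 37 C before compound or ATP addition.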
# [6] = p53 small molecule agonists, cell-based qHTS assay with human liver microsomes (AID 1963577)
# Method in brief: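 p53RE-bla reporter cells were pre-incubated 5 h at 37 C, then treated with compounds plus human liver microsomes (0.5 mg/mL final) and NADPH (0.5 mg/mL final) for 16 h at 37 C. Beta-lactamase activity was read by LiveBLAzer fluorescence after 2 h at room temperature.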
# [7] = p53 small molecule agonists, cell-based qHTS assay with rat liver microsomes (AID 1963578)
# Method in brief: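 p53RE-bla cells were exposed to compounds together with rat liver microsomes (0.5 mg/mL final) and NADPH (0.5 mg/mL final) for 16 h at 37 C, then read by LiveBLAzer beta-lactamase fluorescence after 2 h at room temperature.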
# [8] = p53 small molecule agonists, cell-based qHTS assay with human liver microsomes: qHTS cell viability counter screen (AID 1963579); note: nearly all actives have a fitted effect of over 45% in size
# Method in brief: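 p53RE-bla cells (4,000/well) were pre-incubated 5 h at 37 C, then given compounds in DMSO plus human liver microsomes (0.5 mg/mL final) and NADPH (0.5 mg/mL final) for 16 h at 37 C. Viability was read by CellTiter-Glo luminescence.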
# [9] = p53 small molecule agonists, cell-based qHTS assay with rat liver microsomes: qHTS cell viability counter screen (AID 1963580); note: nearly all actives have a fitted effect of over 45% in size
# Method in brief: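 Viability is assessed in parallel with the p53 reporter read: HCT-116 p53RE-bla cells receive compounds plus rat microsomes and NADPH (0.5 mg/mL final apiece), incubate 16 h at 37 C, and then CellTiter-Glo luminescence is recorded.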
# [10] = p53 small molecule agonists, cell-based qHTS assay (AID 1963582; active = well fitted activation curve with a large enough effect in the signal ratio in the repeat runs, not every such curve was filed as active; the % refers to the signal ratio)
# Method in brief: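 Compounds are pin-transferred in DMSO onto p53RE-bla cells and incubated 16 h at 37 C. The B/G FRET beta-lactamase substrate is then applied for 2 h at RT and fluorescence recorded.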
# [11] = target: 5-hydroxytryptamine receptor 2A (Homo sapiens) (UniProt P28223); assay: 5-hydroxytryptamine receptor 2A (HTR2A) small molecule antagonists, cell-based qHTS assay (AID 1963586); note: nearly all actives have a fitted effect of over 45% in size; note: potency is the fitted concentration of half-maximal effect
# 5-hydroxytryptamine receptor 2A (Homo sapiens), sequence (P28223 whole entry, looked up): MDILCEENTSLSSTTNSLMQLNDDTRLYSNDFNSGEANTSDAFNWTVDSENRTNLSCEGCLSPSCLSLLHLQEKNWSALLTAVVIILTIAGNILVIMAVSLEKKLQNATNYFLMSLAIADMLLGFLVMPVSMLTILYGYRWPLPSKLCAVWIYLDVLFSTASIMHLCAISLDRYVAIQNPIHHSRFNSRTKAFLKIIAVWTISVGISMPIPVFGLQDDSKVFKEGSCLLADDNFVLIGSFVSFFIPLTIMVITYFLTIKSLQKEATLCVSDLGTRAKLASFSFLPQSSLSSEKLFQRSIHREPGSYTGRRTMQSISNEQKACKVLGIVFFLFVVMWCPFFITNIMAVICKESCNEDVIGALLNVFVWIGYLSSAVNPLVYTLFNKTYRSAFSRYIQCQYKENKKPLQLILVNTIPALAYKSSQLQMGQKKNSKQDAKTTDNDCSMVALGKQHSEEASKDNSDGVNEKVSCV
# Method in brief: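 Antagonist-mode intracellular calcium assay: DOI (4 nM) added after 5 min compound pre-incubation at room temperature to dye-loaded HTR2A-CHO cells. Fluorescence followed for 3 min, sampled every second.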
# [12] = target: 5-hydroxytryptamine receptor 2A (Homo sapiens) (UniProt P28223); assay: 5-hydroxytryptamine receptor 2A (HTR2A) small molecule agonists, cell-based qHTS assay (AID 1963587); note: nearly all actives have a fitted effect of over 30% in size
# Method in brief: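 CHO cells stably expressing human HTR2A, plated 18 h, loaded with calcium dye 1 h at 37 C. Agonist mode: compounds added and intracellular calcium fluorescence recorded kinetically for 2 min at 1 sec intervals.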
# [13] = target: Muscarinic acetylcholine receptor M1 (Homo sapiens) (UniProt P11229); assay: Cholinergic receptor muscarinic 1 (CHRM1) small molecule agonists, cell-based qHTS assay (AID 1963589); note: nearly all actives have a fitted effect of over 35% in size
# Muscarinic acetylcholine receptor M1 (Homo sapiens), sequence (P11229 whole entry, looked up): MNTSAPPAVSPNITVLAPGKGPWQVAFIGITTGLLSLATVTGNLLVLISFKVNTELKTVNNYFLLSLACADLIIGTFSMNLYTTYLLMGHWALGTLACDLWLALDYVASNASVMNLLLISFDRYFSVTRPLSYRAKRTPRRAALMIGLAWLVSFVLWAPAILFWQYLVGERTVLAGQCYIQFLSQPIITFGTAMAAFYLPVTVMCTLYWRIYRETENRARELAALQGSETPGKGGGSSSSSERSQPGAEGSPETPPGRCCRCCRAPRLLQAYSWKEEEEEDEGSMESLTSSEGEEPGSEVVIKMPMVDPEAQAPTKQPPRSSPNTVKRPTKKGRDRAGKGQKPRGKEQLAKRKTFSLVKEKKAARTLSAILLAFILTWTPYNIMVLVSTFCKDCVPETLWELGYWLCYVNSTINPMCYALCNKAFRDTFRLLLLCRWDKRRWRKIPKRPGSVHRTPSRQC
# Method in brief: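 Each compound was tested at 15 concentrations across three independent runs on dye-loaded CHO cells stably expressing human CHRM1, reading intracellular calcium fluorescence kinetically at 1 sec intervals.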
# [14] = cAMP Responsive Elements (CRE) small molecule agonists, cell-based qHTS assay (AID 1963590)
# Method in brief: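 Cell line: CRE-bla HEK 293T; medium DMEM/10% dialyzed FBS/0.1 mM NEAA/1 mM pyruvate/25 mM HEPES; 3 h compound exposure; beta-lactamase FRET readout after 2 h substrate loading at RT.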
# [15] = target: Beta-2 adrenergic receptor (Homo sapiens) (UniProt P07550); assay: Adrenergic beta2 receptor (ADRB2) small molecule antagonists, cell-based qHTS assay (AID 1963592); note: series mostly up to about 92 µM; nearly all actives have a fitted effect of over 50% in size
# Beta-2 adrenergic receptor (Homo sapiens), sequence (P07550 whole entry, looked up): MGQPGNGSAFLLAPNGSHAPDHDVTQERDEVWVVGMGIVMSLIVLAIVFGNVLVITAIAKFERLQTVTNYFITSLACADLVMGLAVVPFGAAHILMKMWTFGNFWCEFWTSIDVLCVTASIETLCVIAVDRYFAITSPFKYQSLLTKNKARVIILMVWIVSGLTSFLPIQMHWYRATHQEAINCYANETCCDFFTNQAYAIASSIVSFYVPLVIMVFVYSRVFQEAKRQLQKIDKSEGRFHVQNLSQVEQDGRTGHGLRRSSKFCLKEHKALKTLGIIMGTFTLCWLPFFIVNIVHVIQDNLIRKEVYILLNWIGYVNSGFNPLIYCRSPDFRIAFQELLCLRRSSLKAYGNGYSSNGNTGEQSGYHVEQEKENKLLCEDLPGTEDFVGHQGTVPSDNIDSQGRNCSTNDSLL
# Method in brief: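 Cells (CHO, stable ADRB2 overexpression) incubated 18-20hr at 37C; compounds added from DMSO; agonist mix (1nM isoproterenol, 100uM IBMX, 25uM Ro-20-1724) added; 0.5hr RT; d2-cAMP and anti-cAMP-cryptate added; 1hr RT; 665/615 nm read.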
# [16] = target: Beta-2 adrenergic receptor (Homo sapiens) (UniProt P07550); assay: Adrenergic beta2 receptor (ADRB2) small molecule agonists, cell-based qHTS assay (AID 1963593);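 note: CHO cells stably overexpressing human ADRB2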
# Method in brief: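 CHO cells stably over-expressing ADRB2 were plated overnight at 37C, then dosed with compounds plus a stimulation mix containing 100uM IBMX and 25uM Ro-20-1724 for 0.5hr at room temperature. cAMP was measured by HTRF competition, 1hr.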
# [17] = target: D(2) dopamine receptor (Homo sapiens) (UniProt P14416); assay: Dopamine D2 receptor (DRD2) small molecule agonists, cell-based qHTS assay (AID 1963594); note: nearly all actives have a fitted effect of over 35% in size
# D(2) dopamine receptor (Homo sapiens), sequence (P14416 whole entry, looked up): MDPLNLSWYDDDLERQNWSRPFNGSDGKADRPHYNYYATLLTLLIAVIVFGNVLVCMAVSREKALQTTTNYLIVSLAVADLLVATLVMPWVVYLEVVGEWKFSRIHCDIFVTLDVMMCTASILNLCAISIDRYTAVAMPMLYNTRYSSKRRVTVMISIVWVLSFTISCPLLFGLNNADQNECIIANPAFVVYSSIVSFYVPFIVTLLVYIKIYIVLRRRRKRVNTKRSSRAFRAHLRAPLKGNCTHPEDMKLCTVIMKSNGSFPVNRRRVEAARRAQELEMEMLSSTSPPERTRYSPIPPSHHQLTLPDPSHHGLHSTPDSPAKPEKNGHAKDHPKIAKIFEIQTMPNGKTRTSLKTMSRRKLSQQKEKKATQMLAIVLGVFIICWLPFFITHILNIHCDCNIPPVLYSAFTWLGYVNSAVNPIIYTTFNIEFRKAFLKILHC
# Method in brief: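 HEK293 cells stably expressing human DRD2, pre-treated with PDE inhibitor Ro20-1724 (0.1 mM final) and compound 10 min at room temperature, then stimulated with NKH477 (200nM […]) for 30 min. cAMP read by HTRF (665/620 nm).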
# [18] = target: D(2) dopamine receptor (Homo sapiens) (UniProt P14416); assay: Dopamine D2 receptor (DRD2) small molecule antagonists, cell-based qHTS assay (AID 1963595; active = well fitted inhibition curve with a large enough effect in the signal ratio in the repeat runs, with a control signal flat; the % refers to the signal ratio; note: potency is the fitted concentration of half-maximal effect)
# Method in brief: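 HEK293 cells stably expressing DRD2, preincubated with 0.1 mM Ro20-1724 and compounds 10 min, were stimulated with 200 nM NKH477 plus 12 nM quinpirole for 30 min at room temperature; cAMP measured by HTRF (665/620 nm).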
# [19] = target: Muscarinic acetylcholine receptor M1 (Homo sapiens) (UniProt P11229); assay: Cholinergic receptor muscarinic 1 (CHRM1) small molecule antagonists, cell-based qHTS assay (AID 1963588); note: nearly all actives have a fitted effect of over 40% in size; note: potency is the fitted concentration of half-maximal effect
# Method in brief: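 CHRM1-CHO calcium-flux assay, antagonist mode. Cells were seeded 18 h, dye-loaded 1 h at 37 C and given compound for 5 min at RT, then acetylcholine was added at 50nM. FDSS fluorescence was read 3 min; 15 concentrations, three runs.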
# [20] = cAMP Responsive Elements (CRE) small molecule antagonists, cell-based qHTS assay (AID 1963591; active = well fitted inhibition curve with a large enough effect in the signal ratio in the repeat runs, not every such curve was filed as active; the % refers to the signal ratio)
# Method in brief: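 Inhibition of NKH477-driven (0.25 uM final) CRE-beta-lactamase signal in HEK293T cells, 3 h compound exposure at 37 °C, detected by FRET substrate fluorescence.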
SMILES,Potency [1],Potency [2],Potency [3],outcome [4],outcome [5],Potency [6],Potency [7],Potency [8],Potency [9],Potency [10],Potency [11],Potency [12],Potency [13],Potency [14],Potency [15],Potency [16],Potency [17],Potency [18],Potency [19],Potency [20]
CCOC(=O)C1=NOC(c2ccccc2)(c2ccccc2)C1,inactive,inactive,inactive,inactive,inactive,inactive,inactive,inactive,inactive,inactive,inactive,inactive,inactive,inactive,inactive,inactive,inactive,inactive,,
OCCCc1cccnc1,inactive,inactive,inactive,inactive,inactive,inactive,inactive,inactive,inactive,inactive,inactive,inactive,,inactive,inactive,,inactive,,inactive,inactive
CN1CCCCC1CCN1c2ccccc2Sc2ccc(S(C)=O)cc21 (stereo not given),inactive,inactive,inactive,inactive,inactive,inactive,inactive,inactive,inactive,inactive,,inactive,inactive,,inactive,inactive,,1880 nM (active),,inactive
CO[Si](CCC1CCC2OC2C1)(OC)OC (stereo not given),inactive,inactive,inactive,inactive,inactive,inactive,inactive,inactive,inactive,inactive,inactive,inactive,inactive,inactive,inactive,,inactive,inactive,,
CN1CCN(C2=Nc3ccccc3Sc3ccc(Cl)cc32)CC1,inactive,inactive,inactive,inactive,inactive,inactive,inactive,inactive,inactive,inactive,81.8 nM (active),inactive,inactive,,inactive,,inactive,5960 nM (active),1450 nM (active),
COc1ccc(CCC(=O)c2c(O)cc(O[C@@H]3O[C@H](CO)[C@@H](O)[C@H](O)[C@H]3O[C@@H]3O[C@@H](C)[C@H](O)[C@@H](O)[C@H]3O)cc2O)cc1O,inactive,inactive,inactive,inactive,inactive,inactive,inactive,inactive,inactive,inactive,inactive,inactive,inactive,inactive,inactive,,inactive,inactive,,inactive
CCCCCc1ccco1,inactive,44700 nM (active),inactive,inactive,inactive,inactive,inactive,inactive,inactive,inactive,inactive,,inactive,inactive,inactive,,inactive,inactive,,inactive
